Data: PubChem BioAssay (EPA / NIEHS)
“And” between values parts separate entries of the source, which are not always exact repeats. Identical values can stand only once. Records with an inconclusive call do not appear. The source holds several records for some structures; these can differ, active in one and inactive in another. The source made the active and inactive calls. The calls were made as follows, unless noted: active = hit-call score of the fitted dose curve at least 0.9, where 1 is the maximum; inactive = score below 0.9.

Columns and labels:
[1] = read-out: Basic fibroblast growth factor (bFGF), FGF2 (gene 2247); experiment: BSK_MyoF_bFGF: BioMAP Diversity Plus: MyoF Assay for Basic fibroblast growth factor (bFGF) Biomarker Activity (AID 2284246); conditions: primary human lung fibroblasts
How it was run: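 bFGF was measured by ELISA in primary human lung fibroblasts 24 h after chemical addition. Signal was analysed as positive-direction change relative to DMSO baseline.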

[2] = read-out: Collagen IV, COL4A1 (gene 1282); experiment: BSK_MyoF_CollagenIV: BioMAP Diversity Plus: MyoF Assay for Collagen IV Biomarker Activity (AID 2284247); conditions: primary human lung fibroblasts
How it was run: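 Collagen IV quantified by ELISA in human lung fibroblast cultures 24 h after chemical treatment, with DMSO as baseline. Parallel SRB staining (0.1% SRB after TCA fixation, 560 nm) flags overt cytotoxicity.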

[3] = read-out: Monokine induced gamma interferon (MIG), CXCL9 (gene 4283); experiment: BSK_KF3CT_MIG: BioMAP Diversity Plus: KF3CT Assay for Monokine induced gamma interferon (MIG) Biomarker Activity (AID 2284248); conditions: primary human keratinocytes with fibroblasts
How it was run: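 Human keratinocyte plus foreskin fibroblast primary co-culture dosed with test chemical for 24 h; MIG level measured by ELISA and fitted in the positive direction against DMSO as baseline.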

[4] = read-out: Vascular cell adhesion molecule 1 (VCAM1), VCAM1 (gene 7412); experiment: BSK_BF4T_VCAM1: BioMAP Diversity Plus: BF4T Assay for Vascular cell adhesion molecule 1 (VCAM1) Biomarker Activity (AID 2284249); conditions: primary human bronchial epithelial cells with fibroblasts
How it was run: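 Cell-surface VCAM-1 quantified by ELISA after 24 h chemical exposure of human bronchial epithelial/dermal fibroblast co-cultures, with SRB staining in parallel wells for cytotoxicity; DMSO baseline, positive-direction fitting.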

[5] = read-out: Collagen I, COL1A1 (gene 1277); experiment: BSK_hDFCGF_CollagenI: BioMAP Diversity Plus: hDFCGF Assay for Collagen I Biomarker Activity (AID 2284250); conditions: primary human foreskin fibroblasts
How it was run: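 Collagen I quantified by ELISA 24 h after chemical dosing of human dermal fibroblast primary cells, with parallel SRB staining (0.1%, TCA-fixed, 560 nm) for overt cytotoxicity.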

[6] = read-out: Interferon-inducible T-cell alpha chemoattractant (ITAC), CXCL11 (gene 6373); experiment: BSK_hDFCGF_ITAC: BioMAP Diversity Plus: hDFCGF Assay for Interferon-inducible T-cell alpha chemoattractant (ITAC) Biomarker Activity (AID 2284251); conditions: primary human foreskin fibroblasts
How it was run: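 Measured by ELISA, the chemokine level serves as the endpoint in human skin fibroblast primary cultures 24 h after compound addition. Increases relative to DMSO-treated wells define activity.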

[7] = read-out: Plasminogen activator inhibitor-1 (PAI1), SERPINE1 (gene 5054); experiment: BSK_KF3CT_PAI1: BioMAP Diversity Plus: KF3CT Assay for Plasminogen activator inhibitor-1 (PAI1) Biomarker Activity (AID 2284252); conditions: primary human keratinocytes with fibroblasts
How it was run: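 PAI-1 levels quantified by ELISA after 24 h compound exposure of primary human skin keratinocytes co-cultured with fibroblasts. Activity is the gain relative to DMSO; cytotoxicity tracked in parallel cultures via SRB staining.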

[8] = read-out: Monocyte Chemoattractant Protein-1 (MCP1), CCL2 (gene 6347); experiment: BSK_IMphg_MCP1: BioMAP Diversity Plus: IMphg Assay for Monocyte Chemoattractant Protein-1 (MCP1) Biomarker Activity (AID 2284253); conditions: primary human endothelial cells with macrophages
How it was run: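 ELISA readout of MCP-1 at 24 hours in IMphg co-cultures of venular endothelial cells and macrophages, normalised to DMSO; parallel cultures stained with sulforhodamine B for overt cytotoxicity.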

[9] = read-out: Interleukin-8 (IL8), CXCL8 (gene 3576); experiment: BSK_KF3CT_IL8: BioMAP Diversity Plus: KF3CT Assay for Interleukin-8 (IL8) Biomarker Activity (AID 2284254); conditions: primary human keratinocytes with fibroblasts
How it was run: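 Human primary keratinocyte plus foreskin fibroblast co-culture dosed with test chemicals; IL-8 measured by ELISA 24 h after dosing. Activity fitted in the positive direction relative to DMSO negative control.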

[10] = read-out: Plasminogen activator inhibitor-1 (PAI1), SERPINE1 (gene 5054); experiment: BSK_MyoF_PAI1: BioMAP Diversity Plus: MyoF Assay for Plasminogen activator inhibitor-1 (PAI1) Biomarker Activity (AID 2284256); conditions: primary human lung fibroblasts
How it was run: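 ELISA read-out of PAI-1 from primary human lung fibroblast cultures 24 h after dosing; gain-of-signal fit versus DMSO control.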

CD69, CD69 (gene 969) = experiment: BSK_IMphg_CD69: BioMAP Diversity Plus: IMphg Assay for CD69 Biomarker Activity (AID 2284257); conditions: primary human endothelial cells with macrophages
How it was run: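 Readout is ELISA for CD69 in primary human venular endothelial cell/macrophage co-culture, taken at 24 h post-dosing. SRB staining of parallel cultures gauged overt cytotoxicity; signal increase versus DMSO defined activity.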

[11] = read-out: Eotaxin 3, CCL26 (gene 10344); experiment: BSK_BF4T_Eotaxin3: BioMAP Diversity Plus: BF4T Assay for Eotaxin 3 Biomarker Activity (AID 2284258); conditions: primary human bronchial epithelial cells with fibroblasts
How it was run: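 ELISA measurement of Eotaxin-3 after 24 h chemical exposure in a bronchial epithelial/dermal fibroblast co-culture, with DMSO as baseline. Parallel SRB staining (0.1% SRB after 10% TCA fixation, 560 nm) flagged overt cytotoxicity.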

[12] = read-out: Monocyte Chemoattractant Protein-1 (MCP1), CCL2 (gene 6347); experiment: BSK_BF4T_MCP1: BioMAP Diversity Plus: BF4T Assay for Monocyte Chemoattractant Protein-1 (MCP1) Biomarker Activity (AID 2284259); conditions: primary human bronchial epithelial cells with fibroblasts
How it was run: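 MCP-1 ELISA readout taken 24 h after dosing in the BF4T system (bronchial epithelial cells plus dermal fibroblasts). Parallel SRB total-protein staining flagged cytotoxicity; DMSO served as baseline, positive fitting direction.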

[13] = CCTE_Mundy_HCI_hNP1_CellTiter: CCTE's Cell Titer-Glo 2 Assay in human neuroprogenitor cells for Viability, Mundy Lab (AID 2284241; active = hit-call score of the fitted dose curve at least 0.9, where 1 is the maximum;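 as to AC50: a hit is a drop in ATP luminescence versus DMSO meaning reduced viability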)
How it was run: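 Viability read as luminescent ATP content (CellTiter-Glo, 30 min room temperature) twenty-four hours after dosing, relative to DMSO. Cells: WA09-derived hNP1 neuroprogenitors on poly-L-ornithine/laminin, plated 40 to 44 hours before chemical.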

[14] = CCTE_Mundy_HCI_Cortical_Synap_Neur_Matur_NeuronCount: CCTE's Synaptogenesis and Neurite Maturation Assay in rat cortical cells for Neuron Count, Mundy Lab (AID 2284242; active = hit-call score of the fitted dose curve at least 0.9, where 1 is the maximum;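 as to AC50: hits reduce neuron count versus DMSO baseline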)
How it was run: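 Neuron counts come from automated high-content imaging of Hoechst nuclei and MAP2/synaptophysin immunostaining at DIV 12, with loss of signal judged against DMSO. Cultures of rat cortical cells had glial growth arrested by AraC at DIV 5; chemical exposure began DIV 7.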

[15] = read-out: Interleukin 17F (IL17F), IL17F (gene 112744); experiment: BSK_BT_xIL17F: BioMAP Diversity Plus: BT Assay for Interleukin 17F (IL17F) Biomarker Activity (AID 2284243); conditions: primary human B cells with PBMC
How it was run: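 B cell/PBMC co-culture (human primary), 24 h compound exposure; sIL-17F by Luminex xMAP; gain-of-signal fit vs DMSO baseline.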

[16] = read-out: Actin alpha 1 (ACTA1), ACTA1 (gene 58); experiment: BSK_MyoF_ACTA1: BioMAP Diversity Plus: MyoF Assay for Actin alpha 1 (ACTA1) Biomarker Activity (AID 2284244); conditions: primary human lung fibroblasts
How it was run: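 alpha-SMA levels read by ELISA against DMSO baseline, 24 h post-dose, in primary human lung fibroblasts. Parallel cultures stained with 0.1% SRB after 10% TCA fixation (560 nm) to flag overt cytotoxicity.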

[17] = read-out: Interleukin 2 (IL2), IL2 (gene 3558); experiment: BSK_BT_xIL2: BioMAP Diversity Plus: BT Assay for Interleukin 2 (IL2) Biomarker Activity (AID 2284245); conditions: primary human B cells with PBMC
How it was run: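 Secreted IL-2 was read by Luminex xMAP from B cells co-cultured with PBMC (human primary) 24 h post-dosing; activity was analysed as gain of signal relative to DMSO vehicle.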

[18] = read-out: Macrophage Inflammatory Protein-1 Alpha (MIP1a), CCL3 (gene 6348); experiment: BSK_IMphg_MIP1a: BioMAP Diversity Plus: IMphg Assay for Macrophage Inflammatory Protein-1 Alpha (MIP1a) Biomarker Activity (AID 2284255); conditions: primary human endothelial cells with macrophages
How it was run: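 MIP-1a protein levels were quantified by ELISA after 24 h treatment of human endothelial cell–macrophage co-cultures, compared with DMSO. Parallel cultures were fixed with TCA and stained with 0.1% SRB to gauge overt cytotoxicity.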

[19] = read-out: Intercellular Adhesion Molecule 1 (ICAM1), ICAM1 (gene 3383); experiment: BSK_BF4T_ICAM1: BioMAP Diversity Plus: BF4T Assay for Intercellular Adhesion Molecule 1 (ICAM1) Biomarker Activity (AID 2284260); conditions: primary human bronchial epithelial cells with fibroblasts
How it was run: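 ICAM-1 levels measured by ELISA after 24 h chemical treatment of bronchial epithelial cell/dermal fibroblast co-cultures, read against DMSO baseline. Overt cytotoxicity checked in parallel cultures by sulforhodamine B staining.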

Measured: AC50

FC(F)(I)C(F)(F)C(F)(F)C(F)(F)C(F)(F)C(F)(F)I
inactive: [2] | [5]
active: [1] 8.27 µM [middle of 5 runs] | [3] 9.38 µM [middle of 5 runs] | [4] 6.79 µM [middle of 5 runs] | [5] 14 µM and 10.1 µM | [6] 5.16 µM [middle of 5 runs] | [7] 6.91 µM [middle of 5 runs] | [8] 39.8 µM [middle of 5 runs] | [9] 6.35 µM [middle of 5 runs] | [10] 6 µM [middle of 5 runs] | CD69, CD69 (gene 969) 37.9 µM [middle of 5 runs] | [11] 8.19 µM [middle of 5 runs] | [12] 8.32 µM [middle of 5 runs]

CC#C[C@]1(O)CC[C@H]2[C@@H]3CCC4=CC(=O)CCC4=C3[C@@H](c3ccc(N(C)C)cc3)C[C@@]21C
active: [13] 27.4 µM and 21.6 µM | [14] 22.9 µM and 25.2 µM

CCCCCCCCCCCCCC[N+](C)(C)C
active: [15] 2.26 µM | [16] 2.31 µM | [17] 1.67 µM | [1] 4.65 µM | [2] 5.43 µM | [10] 3.69 µM

OCCC(F)(F)C(F)(F)C(F)(F)C(F)(F)C(F)(F)C(F)(F)F
active: [15] 5.95 µM | [5] 30 µM and 46.9 µM | [6] 55 µM and 57.4 µM | [18] 42.4 µM
inactive: [15] | [16] | [17] | [1] | [2] | [3] | [4] | [7] | [8] | [9] | [18] | [10] | CD69, CD69 (gene 969) | [11] | [12] | [19]

CC1=C(/C=C/C(C)=C/C=C/C(C)=C/C(=O)O)C(C)(C)CCC1
inactive: [14]

C[C@@H]1C[C@H]2[C@@H]3CCC4=CC(=O)C=C[C@]4(C)[C@@]3(F)[C@@H](O)C[C@]2(C)[C@@]1(O)C(=O)COP(=O)(O)O
active: [15] 0.277 µM | [16] 0.267 µM | [17] 807 nM and 148 nM | [6] 1.1 µM | [8] 1.04 µM and 1.15 µM | [18] 946 nM and 574 nM | [11] 951 nM
inactive: [15] | [16] | [1] | [2] | [3] | [4] | [5] | [6] | [7] | [9] | [10] | CD69, CD69 (gene 969) | [11] | [12] | [19]

OCCC(F)(F)C(F)(F)C(F)(F)C(F)(F)C(F)(F)C(F)(F)C(F)(F)C(F)(F)F
active: [15] 22.9 µM and 36.3 µM | [16] 14.6 µM and 15.1 µM | [17] 23.6 µM and 28.4 µM | [1] 17.4 µM and 10.7 µM | [3] 21.4 µM and 23.7 µM | [4] 8.57 µM and 8 µM | [5] 17.8 µM | [6] 12.4 µM | [7] 15.1 µM and 15.7 µM | [8] 49.6 µM and 45.9 µM | [10] 17.1 µM and 11.1 µM | CD69, CD69 (gene 969) 30 µM and 7.45 µM | [11] 13.5 µM and 9.61 µM | [12] 21.2 µM and 30 µM | [19] 30 µM
inactive: [13] | [2] | [5] | [9] | [18]

C=C(C)C(=O)OCCC(F)(F)C(F)(F)C(F)(F)C(F)(F)C(F)(F)C(F)(F)F
not listed: [14]
inactive: all other assays above

NCC(F)(F)C(F)(F)C(F)(F)C(F)(F)C(F)(F)C(F)(F)C(F)(F)F
active: [6] 12.1 µM | [9] 13.5 µM | [12] 220 nM
inactive: [15] | [16] | [17] | [1] | [2] | [3] | [4] | [5] | [6] | [7] | [8] | [9] | [18] | [10] | CD69, CD69 (gene 969) | [11] | [12] | [19]
